Laboratory results as given in publication PMC7862700, “An all-to-all approach to the identification of sequence-specific readers for epigenetic DNA modifications on cytosine”.

How the values were obtained:
Test in all cases: DAPPL (digital affinity profiling via proximity ligation, sequencing); 10 mM Tris-HCl pH 7.5, 50 mM NaCl, 1 mM DTT, 4% glycerol, room temperature, 30 min; GST-TFs on glutathione beads, 16-mer random dsDNA library, 0.1% formaldehyde crosslink after washing; high values mean tight binding
FEV = target: T1, FEV (Homo sapiens, UniProt Q99581 1-238); details: protein: recombinant; tags: N-terminal GST; dsDNA, one strand shown
T1 sequence: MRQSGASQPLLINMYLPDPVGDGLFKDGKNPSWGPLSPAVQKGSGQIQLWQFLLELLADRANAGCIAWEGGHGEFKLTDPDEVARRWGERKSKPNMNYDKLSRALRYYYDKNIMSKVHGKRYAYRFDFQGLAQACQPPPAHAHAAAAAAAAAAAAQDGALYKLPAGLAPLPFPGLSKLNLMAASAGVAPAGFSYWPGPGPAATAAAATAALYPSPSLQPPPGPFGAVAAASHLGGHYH
Method in brief: (§1)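 In yeast, human transcription factors were expressed with a GST fusion, then pulled down on glutathione beads and given DNA barcodes. Pooled with a tag-only sample, they were exposed to 200 nmole of a 16-mer random double-stranded DNA library (Tris/NaCl/DTT/glycerol buffer, room temperature, 30 min), washed, crosslinked with 0.1% formaldehyde, proximity-ligated using BsaI/T4 ligase for 1 h at 37 °C, PCR-amplified and read on an Illumina NextSeq500. Each hexamer's frequency of reads for a factor, divided by the matching frequency for the tag-only sample, gives the binding signal.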

ETV5 = ETV5 (Homo sapiens, UniProt P41161 1-510); details: protein: recombinant; tags: N-terminal GST; dsDNA, one strand shown
Method in brief: as §1

HSF1 = HSF1 (Homo sapiens, UniProt Q00613 1-529); details: protein: recombinant; tags: N-terminal GST; chain copies: 3; dsDNA, one strand shown
Method in brief: as §1

SPIC = target: T2, SPIC (Homo sapiens, UniProt Q8N5J4 1-248); details: protein: recombinant; tags: N-terminal GST; dsDNA, one strand shown
T2 sequence: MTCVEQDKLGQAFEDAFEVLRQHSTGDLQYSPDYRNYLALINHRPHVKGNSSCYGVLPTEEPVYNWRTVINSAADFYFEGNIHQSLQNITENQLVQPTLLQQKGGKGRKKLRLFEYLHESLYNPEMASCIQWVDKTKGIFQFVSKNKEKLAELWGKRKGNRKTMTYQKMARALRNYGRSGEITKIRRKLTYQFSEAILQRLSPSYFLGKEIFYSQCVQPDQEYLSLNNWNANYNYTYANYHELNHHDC
Method in brief: as §1

ELF4 = ELF4 (Homo sapiens, UniProt Q99607 1-663); details: protein: recombinant; tags: N-terminal GST; dsDNA, one strand shown
Method in brief: as §1

ELK4 = target: T3, ELK4 (Homo sapiens, UniProt P28324-2 1-405); details: protein: recombinant; tags: N-terminal GST; dsDNA, one strand shown
T3 sequence: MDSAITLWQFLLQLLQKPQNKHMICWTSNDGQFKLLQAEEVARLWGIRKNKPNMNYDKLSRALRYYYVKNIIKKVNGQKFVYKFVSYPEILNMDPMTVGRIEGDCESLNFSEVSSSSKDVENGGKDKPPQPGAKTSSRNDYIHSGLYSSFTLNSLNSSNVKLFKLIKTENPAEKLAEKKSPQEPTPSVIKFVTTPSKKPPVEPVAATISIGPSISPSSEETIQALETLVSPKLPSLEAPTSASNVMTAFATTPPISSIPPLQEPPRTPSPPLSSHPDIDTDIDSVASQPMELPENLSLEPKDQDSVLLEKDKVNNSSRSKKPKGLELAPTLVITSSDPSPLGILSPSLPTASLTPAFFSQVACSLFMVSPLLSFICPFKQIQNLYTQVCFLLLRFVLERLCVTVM
Method in brief: as §1

ETV2 = target: T4, ETV2 (Homo sapiens, UniProt O00321 1-342); details: protein: recombinant; tags: N-terminal GST; dsDNA, one strand shown
T4 sequence: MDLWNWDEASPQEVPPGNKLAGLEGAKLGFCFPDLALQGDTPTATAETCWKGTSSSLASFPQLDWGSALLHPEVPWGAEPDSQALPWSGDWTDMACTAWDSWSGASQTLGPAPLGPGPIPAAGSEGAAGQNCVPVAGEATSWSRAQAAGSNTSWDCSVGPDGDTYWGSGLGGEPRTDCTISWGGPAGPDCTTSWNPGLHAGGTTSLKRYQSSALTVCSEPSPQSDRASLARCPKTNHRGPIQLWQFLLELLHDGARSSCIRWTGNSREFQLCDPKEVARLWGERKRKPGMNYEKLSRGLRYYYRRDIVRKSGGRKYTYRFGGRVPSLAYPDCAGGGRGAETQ
Method in brief: as §1

ELF3 = target: T5, ELF3 (Homo sapiens, UniProt P78545 1-371); details: protein: recombinant; tags: N-terminal GST; dsDNA, one strand shown
T5 sequence: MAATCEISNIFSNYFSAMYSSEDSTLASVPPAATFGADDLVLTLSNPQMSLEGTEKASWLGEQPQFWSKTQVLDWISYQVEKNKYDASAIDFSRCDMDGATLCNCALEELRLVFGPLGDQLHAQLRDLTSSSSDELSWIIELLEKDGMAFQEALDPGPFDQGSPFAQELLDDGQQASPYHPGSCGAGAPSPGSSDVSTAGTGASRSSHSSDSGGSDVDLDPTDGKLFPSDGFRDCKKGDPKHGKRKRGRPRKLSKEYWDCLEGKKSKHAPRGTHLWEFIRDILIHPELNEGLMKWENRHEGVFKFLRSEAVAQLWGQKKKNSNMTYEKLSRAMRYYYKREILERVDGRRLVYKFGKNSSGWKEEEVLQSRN
Method in brief: as §1

CRX = CRX (Homo sapiens, UniProt O43186 1-299); details: protein: recombinant; tags: N-terminal GST; dsDNA, one strand shown
Method in brief: as §1

ETV1 = ETV1 (Homo sapiens, UniProt P50549 1-477); details: protein: recombinant; tags: N-terminal GST; dsDNA, one strand shown
Method in brief: as §1

ERF = target: T6, ERF (Homo sapiens, UniProt P50548 1-548); details: protein: recombinant; tags: N-terminal GST; dsDNA, one strand shown
T6 sequence: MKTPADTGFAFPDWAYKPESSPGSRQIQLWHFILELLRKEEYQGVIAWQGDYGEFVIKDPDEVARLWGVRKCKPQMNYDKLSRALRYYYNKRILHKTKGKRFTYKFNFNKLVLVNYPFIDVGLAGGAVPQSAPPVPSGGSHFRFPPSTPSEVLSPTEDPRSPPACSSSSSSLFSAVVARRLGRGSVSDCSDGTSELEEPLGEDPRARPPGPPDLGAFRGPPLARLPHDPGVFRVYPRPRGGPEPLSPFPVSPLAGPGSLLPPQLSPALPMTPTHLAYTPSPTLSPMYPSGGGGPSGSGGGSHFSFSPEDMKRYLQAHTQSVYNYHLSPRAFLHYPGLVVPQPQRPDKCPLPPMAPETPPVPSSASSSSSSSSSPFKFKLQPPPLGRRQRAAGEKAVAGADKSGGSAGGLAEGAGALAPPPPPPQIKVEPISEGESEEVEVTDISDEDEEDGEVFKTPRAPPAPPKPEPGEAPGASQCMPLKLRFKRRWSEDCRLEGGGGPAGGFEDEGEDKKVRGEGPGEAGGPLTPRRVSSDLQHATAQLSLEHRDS
Method in brief: as §1

ETV3L = target: T7, ETV3L (Homo sapiens, UniProt Q6ZN32 1-361); details: protein: recombinant; tags: N-terminal GST; dsDNA, one strand shown
T7 sequence: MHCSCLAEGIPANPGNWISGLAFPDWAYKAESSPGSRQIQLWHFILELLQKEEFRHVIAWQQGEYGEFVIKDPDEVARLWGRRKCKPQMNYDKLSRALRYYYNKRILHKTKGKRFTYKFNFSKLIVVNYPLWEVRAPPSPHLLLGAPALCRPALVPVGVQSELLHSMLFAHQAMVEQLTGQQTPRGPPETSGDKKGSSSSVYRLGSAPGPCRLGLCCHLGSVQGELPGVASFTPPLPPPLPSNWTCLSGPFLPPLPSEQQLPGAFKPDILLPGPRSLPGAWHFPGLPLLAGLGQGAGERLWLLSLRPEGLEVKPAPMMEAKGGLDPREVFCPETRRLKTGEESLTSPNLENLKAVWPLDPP
Method in brief: as §1

ETS2 = target: T8, ETS2 (Homo sapiens, UniProt P15036 1-469); details: protein: recombinant; tags: N-terminal GST; dsDNA, one strand shown
T8 sequence: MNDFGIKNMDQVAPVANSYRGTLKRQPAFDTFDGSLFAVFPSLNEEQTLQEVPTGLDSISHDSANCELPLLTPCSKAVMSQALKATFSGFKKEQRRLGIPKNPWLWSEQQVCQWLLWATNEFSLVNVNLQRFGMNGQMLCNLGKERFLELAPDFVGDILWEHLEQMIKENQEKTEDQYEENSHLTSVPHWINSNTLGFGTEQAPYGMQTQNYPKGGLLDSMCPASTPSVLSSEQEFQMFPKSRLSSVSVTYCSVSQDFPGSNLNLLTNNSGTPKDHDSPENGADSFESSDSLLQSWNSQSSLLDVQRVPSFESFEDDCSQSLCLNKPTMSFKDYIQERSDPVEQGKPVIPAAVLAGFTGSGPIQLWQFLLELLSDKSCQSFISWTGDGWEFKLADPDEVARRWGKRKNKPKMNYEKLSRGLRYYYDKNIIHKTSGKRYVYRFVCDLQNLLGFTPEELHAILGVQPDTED
Method in brief: as §1

SPDEF = target: T9, SPDEF (Homo sapiens, UniProt O95238 1-335); details: protein: recombinant; tags: N-terminal GST; dsDNA, one strand shown
T9 sequence: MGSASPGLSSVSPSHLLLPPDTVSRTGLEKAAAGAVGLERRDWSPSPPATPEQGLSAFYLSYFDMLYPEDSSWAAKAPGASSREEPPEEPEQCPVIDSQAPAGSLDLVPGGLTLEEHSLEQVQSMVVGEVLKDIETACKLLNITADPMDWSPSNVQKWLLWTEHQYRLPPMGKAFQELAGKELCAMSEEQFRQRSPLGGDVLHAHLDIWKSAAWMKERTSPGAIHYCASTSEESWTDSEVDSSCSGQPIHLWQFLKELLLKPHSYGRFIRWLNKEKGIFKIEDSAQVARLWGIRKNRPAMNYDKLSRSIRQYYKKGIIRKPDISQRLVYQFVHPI
Method in brief: as §1

ETV7 = target: T10, ETV7 (Homo sapiens, UniProt Q9Y603 1-341); details: protein: recombinant; tags: N-terminal GST; dsDNA, one strand shown
T10 sequence: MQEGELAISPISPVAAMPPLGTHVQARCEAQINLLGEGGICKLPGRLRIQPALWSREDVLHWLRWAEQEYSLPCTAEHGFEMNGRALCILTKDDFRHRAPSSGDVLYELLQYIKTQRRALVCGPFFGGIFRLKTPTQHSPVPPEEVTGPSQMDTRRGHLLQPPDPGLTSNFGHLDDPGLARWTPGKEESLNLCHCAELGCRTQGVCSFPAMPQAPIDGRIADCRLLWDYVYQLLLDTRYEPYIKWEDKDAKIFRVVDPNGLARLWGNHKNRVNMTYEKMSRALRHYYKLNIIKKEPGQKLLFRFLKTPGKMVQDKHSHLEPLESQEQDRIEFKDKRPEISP
Method in brief: as §1

ELF5 = target: T11, ELF5 (Homo sapiens, UniProt Q9UKW6-2 1-255); details: protein: recombinant; tags: N-terminal GST; dsDNA, one strand shown
T11 sequence: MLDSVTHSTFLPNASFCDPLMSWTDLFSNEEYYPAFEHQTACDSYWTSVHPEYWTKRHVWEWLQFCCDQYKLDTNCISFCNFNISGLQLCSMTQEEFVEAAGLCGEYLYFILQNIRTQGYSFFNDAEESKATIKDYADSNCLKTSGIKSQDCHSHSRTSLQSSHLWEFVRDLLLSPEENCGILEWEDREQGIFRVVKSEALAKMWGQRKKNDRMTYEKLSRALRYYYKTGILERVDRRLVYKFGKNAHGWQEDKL
Method in brief: as §1

ETV3 = target: T12, ETV3 (Homo sapiens, UniProt P41162-2 1-143); details: protein: recombinant; tags: N-terminal GST; dsDNA, one strand shown
T12 sequence: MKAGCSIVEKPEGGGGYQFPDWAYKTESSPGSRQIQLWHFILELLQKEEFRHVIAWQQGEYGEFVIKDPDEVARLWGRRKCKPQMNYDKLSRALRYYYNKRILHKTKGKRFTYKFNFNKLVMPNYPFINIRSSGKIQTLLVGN
Method in brief: as §1

ETV6 = ETV6 (Homo sapiens, UniProt P41212 1-452); details: protein: recombinant; tags: N-terminal GST; dsDNA, one strand shown
Method in brief: as §1

CRX, sequence (O43186 whole entry): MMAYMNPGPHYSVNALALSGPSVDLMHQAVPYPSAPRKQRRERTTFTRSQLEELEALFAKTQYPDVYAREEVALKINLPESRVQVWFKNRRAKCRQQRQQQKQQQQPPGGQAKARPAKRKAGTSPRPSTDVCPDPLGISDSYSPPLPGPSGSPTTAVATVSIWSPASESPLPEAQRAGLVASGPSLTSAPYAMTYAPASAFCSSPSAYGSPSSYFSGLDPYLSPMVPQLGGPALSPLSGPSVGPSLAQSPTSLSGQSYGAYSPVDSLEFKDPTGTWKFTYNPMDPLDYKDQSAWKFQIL
ETV5, sequence (P41161 whole entry): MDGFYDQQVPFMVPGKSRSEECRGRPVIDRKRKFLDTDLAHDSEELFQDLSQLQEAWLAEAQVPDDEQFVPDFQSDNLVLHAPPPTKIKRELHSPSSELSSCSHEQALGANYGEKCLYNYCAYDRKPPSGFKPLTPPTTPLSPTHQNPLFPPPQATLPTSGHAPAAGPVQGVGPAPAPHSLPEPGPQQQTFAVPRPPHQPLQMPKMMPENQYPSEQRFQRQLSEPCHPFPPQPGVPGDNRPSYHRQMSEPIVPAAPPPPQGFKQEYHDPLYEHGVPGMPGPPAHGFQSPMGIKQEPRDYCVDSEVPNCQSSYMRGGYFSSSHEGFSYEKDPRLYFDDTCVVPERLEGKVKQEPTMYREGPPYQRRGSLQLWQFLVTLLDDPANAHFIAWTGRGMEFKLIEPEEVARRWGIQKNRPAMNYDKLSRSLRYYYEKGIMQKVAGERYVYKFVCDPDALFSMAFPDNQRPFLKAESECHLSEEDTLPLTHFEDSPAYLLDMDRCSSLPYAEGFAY
HSF1, sequence (Q00613 whole entry): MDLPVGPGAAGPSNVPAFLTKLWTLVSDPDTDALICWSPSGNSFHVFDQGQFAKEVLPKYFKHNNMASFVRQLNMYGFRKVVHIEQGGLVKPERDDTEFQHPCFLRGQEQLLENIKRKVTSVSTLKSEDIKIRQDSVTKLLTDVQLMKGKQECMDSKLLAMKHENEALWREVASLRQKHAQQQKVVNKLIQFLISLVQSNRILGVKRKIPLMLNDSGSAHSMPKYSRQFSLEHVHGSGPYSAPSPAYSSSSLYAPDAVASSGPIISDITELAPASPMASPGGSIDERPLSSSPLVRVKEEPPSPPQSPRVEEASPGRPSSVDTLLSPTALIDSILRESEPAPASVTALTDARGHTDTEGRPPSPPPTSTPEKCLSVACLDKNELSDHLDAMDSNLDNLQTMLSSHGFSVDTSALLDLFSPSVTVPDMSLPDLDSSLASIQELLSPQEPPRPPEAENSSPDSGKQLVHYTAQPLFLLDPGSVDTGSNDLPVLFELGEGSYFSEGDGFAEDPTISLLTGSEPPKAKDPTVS
ELF4, sequence (Q99607 whole entry): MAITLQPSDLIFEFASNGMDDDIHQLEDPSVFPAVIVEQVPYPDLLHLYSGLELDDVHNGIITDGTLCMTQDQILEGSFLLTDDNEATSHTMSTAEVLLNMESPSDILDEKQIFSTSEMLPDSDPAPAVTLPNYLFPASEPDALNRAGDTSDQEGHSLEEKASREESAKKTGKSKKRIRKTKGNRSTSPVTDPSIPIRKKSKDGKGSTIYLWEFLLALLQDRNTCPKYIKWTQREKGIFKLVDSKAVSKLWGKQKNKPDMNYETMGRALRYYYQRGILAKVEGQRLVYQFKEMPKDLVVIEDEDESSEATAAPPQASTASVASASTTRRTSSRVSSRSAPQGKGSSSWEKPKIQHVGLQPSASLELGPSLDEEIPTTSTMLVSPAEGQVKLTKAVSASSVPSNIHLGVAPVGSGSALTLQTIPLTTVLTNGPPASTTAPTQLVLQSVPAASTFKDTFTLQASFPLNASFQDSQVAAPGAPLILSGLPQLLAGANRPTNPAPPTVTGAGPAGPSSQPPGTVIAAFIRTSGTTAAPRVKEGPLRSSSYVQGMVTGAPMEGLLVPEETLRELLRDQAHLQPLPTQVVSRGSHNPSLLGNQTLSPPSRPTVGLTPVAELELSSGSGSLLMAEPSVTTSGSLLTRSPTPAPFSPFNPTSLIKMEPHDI
ETV1, sequence (P50549 whole entry): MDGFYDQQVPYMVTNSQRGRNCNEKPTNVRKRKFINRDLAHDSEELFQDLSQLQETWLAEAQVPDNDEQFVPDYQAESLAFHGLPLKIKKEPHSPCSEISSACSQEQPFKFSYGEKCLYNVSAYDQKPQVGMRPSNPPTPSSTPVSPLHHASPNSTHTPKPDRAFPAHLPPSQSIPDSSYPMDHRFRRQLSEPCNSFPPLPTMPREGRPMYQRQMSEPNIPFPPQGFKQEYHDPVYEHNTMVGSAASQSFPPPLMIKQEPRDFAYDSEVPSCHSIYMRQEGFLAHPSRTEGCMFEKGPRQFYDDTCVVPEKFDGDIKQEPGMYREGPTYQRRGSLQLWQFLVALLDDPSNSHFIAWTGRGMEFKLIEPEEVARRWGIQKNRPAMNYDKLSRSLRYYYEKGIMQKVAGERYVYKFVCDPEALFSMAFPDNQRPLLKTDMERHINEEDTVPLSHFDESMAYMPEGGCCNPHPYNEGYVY
ETV6, sequence (P41212 whole entry): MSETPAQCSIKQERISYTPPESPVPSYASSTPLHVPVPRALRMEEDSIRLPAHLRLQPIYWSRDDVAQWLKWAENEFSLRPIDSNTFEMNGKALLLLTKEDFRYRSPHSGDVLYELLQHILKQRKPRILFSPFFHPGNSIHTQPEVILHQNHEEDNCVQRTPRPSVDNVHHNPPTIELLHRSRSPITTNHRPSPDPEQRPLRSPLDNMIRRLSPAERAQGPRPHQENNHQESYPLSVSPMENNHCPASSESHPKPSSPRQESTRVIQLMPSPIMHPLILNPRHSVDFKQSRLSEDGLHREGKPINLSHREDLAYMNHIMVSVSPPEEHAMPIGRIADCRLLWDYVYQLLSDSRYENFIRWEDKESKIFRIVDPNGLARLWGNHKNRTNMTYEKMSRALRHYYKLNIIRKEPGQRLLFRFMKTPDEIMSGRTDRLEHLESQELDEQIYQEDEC

In the case of CAGGAT, the binding signal (FEV) is reported as 1.27 fold enrichment (6-mer frequency, TF over GST control), the binding signal (ETV5) is reported as 1.19 fold enrichment (6-mer frequency, TF over GST control) and the binding signal (HSF1) is reported as 1.08 fold enrichment (6-mer frequency, TF over GST control). For the same sequence, the binding signal (SPIC) was 1.04 fold enrichment (6-mer frequency, TF over GST control), the binding signal (ELF4) was 1.11 fold enrichment (6-mer frequency, TF over GST control) and the binding signal (ELK4) was 1.23 fold enrichment (6-mer frequency, TF over GST control). The binding signal (ETV2) was 1.15 fold enrichment (6-mer frequency, TF over GST control), the binding signal (ELF3) was 1.12 fold enrichment (6-mer frequency, TF over GST control) and the binding signal (CRX) was 1.35 fold enrichment (6-mer frequency, TF over GST control). For the same sequence, the binding signal (ETV1) was 1.34 fold enrichment (6-mer frequency, TF over GST control), the binding signal (ERF) was 1.15 fold enrichment (6-mer frequency, TF over GST control) and the binding signal (ETV3L) was 1.3 fold enrichment (6-mer frequency, TF over GST control). For the same sequence, the binding signal (ETS2) was 1.19 fold enrichment (6-mer frequency, TF over GST control), the binding signal (SPDEF) was 2.03 fold enrichment (6-mer frequency, TF over GST control) and the binding signal (ETV7) was 1.09 fold enrichment (6-mer frequency, TF over GST control). For the same sequence, the binding signal (ELF5) was 1.28 fold enrichment (6-mer frequency, TF over GST control), the binding signal (ETV3) was 1.22 fold enrichment (6-mer frequency, TF over GST control) and the binding signal (ETV6) was 1.19 fold enrichment (6-mer frequency, TF over GST control).
